From PubChem BioAssay (NCI)
Compounds without any hit were thinned out: in the full panel of roughly 79,000, 15% have a hit. Activity calls are given as the source filed them. Rule as the data show it: active = growth inhibition above about 70%; inactive = the rest.

Experiments:
[1] = NCI Yeast Anticancer Drug Screen. Data for the rad52 strain (AID 147);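 also: 0% = growth of vehicle-treated control cultures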; details: S. cerevisiae rad52 mutant growth inhibition, active compounds read high
Outline: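 Yeast strain carrying a DNA damage repair alteration was exposed to test compounds. Growth inhibition was measured relative to vehicle-treated controls.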

[2] = NCI Yeast Anticancer Drug Screen. Data for the wt1 strain (AID 149);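 also: 0% = growth of vehicle-treated wt1 cultures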; details: S. cerevisiae wt1 strain (SPY 50644) growth inhibition, active compounds read high
Outline: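 Readout: yeast growth inhibition, normalised to vehicle controls, in the wt1 strain exposed to test compounds.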

[3] = NCI Yeast Anticancer Drug Screen. Data for the rad50EPP+ strain (AID 151);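 also: 0% = growth of vehicle-treated control cultures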; details: S. cerevisiae rad50 mutant strain, active compounds read high
Outline: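 Yeast strain carrying rad50 alteration (rad50EPP+) exposed to compounds; growth inhibition measured relative to vehicle-treated controls.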

[4] = NCI Yeast Anticancer Drug Screen. Data for the mgt1 strain (AID 153); details: S. cerevisiae mgt1 mutant growth inhibition, active compounds read high
Outline: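 Yeast mgt1 strain (DNA repair/cell-cycle alteration panel) exposed to compounds; growth inhibition measured relative to vehicle-treated controls.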

[5] = NCI Yeast Anticancer Drug Screen. Data for the rad50 strain (AID 155);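 also: 0% = growth of vehicle-only cultures of the same strain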; details: S. cerevisiae rad50 strain growth inhibition, active compounds read high
Outline: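 Compounds were tested on a yeast strain with an engineered DNA damage repair alteration; the reported value is growth inhibition normalised to vehicle treatment.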

[6] = NCI Yeast Anticancer Drug Screen. Data for the mec2-1 strain (AID 157); details: S. cerevisiae mec2-1 strain, active compounds read high
Outline: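 mec2-1 yeast strain, carrying an alteration in DNA damage repair or cell cycle control, was exposed to compounds; growth inhibition was measured relative to vehicle-treated controls.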

[7] = NCI Yeast Anticancer Drug Screen. Data for the rad14 strain (AID 159);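 also: 0% = growth of vehicle-treated control cultures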; details: S. cerevisiae rad14 strain growth inhibition, active compounds read high
Outline: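 Compound-treated yeast with a defined DNA-repair lesion; growth inhibition normalised to vehicle-treated cultures.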

[8] = NCI Yeast Anticancer Drug Screen. Data for the sgs1 mgt1 strain (AID 161);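 also: 0% = growth of cultures given vehicle only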; details: S. cerevisiae sgs1 mgt1 strain, active compounds read high
Outline: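 Compounds are added to genetically altered yeast, and growth is compared with cultures given vehicle alone to give percent inhibition.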

[9] = NCI Yeast Anticancer Drug Screen. Data for the CLN2oe strain (AID 163);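 also: 0% = growth of vehicle-only control cultures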; details: S. cerevisiae CLN2oe strain, active compounds read high
Outline: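 Yeast cells carrying a defined cell-cycle control alteration were exposed to test compounds. Growth inhibition was scored against vehicle-treated control cultures.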

[10] = NCI Yeast Anticancer Drug Screen. Data for the cln2 rad14 strain (AID 165);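 also: 0% = growth equal to vehicle treated cultures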; details: S. cerevisiae cln2 rad14 strain, active compounds read high
Outline: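 Yeast carrying cln2 and rad14 alterations (cell cycle control and DNA damage repair) were exposed to compounds. Growth inhibition was measured against vehicle-treated controls.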

[11] = NCI Yeast Anticancer Drug Screen. Data for the bub3 strain (AID 167); details: S. cerevisiae bub3 mutant strain, active compounds read high
Outline: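 Growth of a checkpoint-deficient yeast mutant is measured after compound exposure. Values represent inhibition relative to vehicle.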

[12] = NCI Yeast Anticancer Drug Screen. Data for the wt2 strain (AID 169);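 also: 0% = growth of vehicle-treated yeast cultures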; details: S. cerevisiae wt2 strain growth inhibition, active compounds read high
Outline: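 Yeast cells were exposed to test compounds, and growth inhibition was measured relative to vehicle-treated controls.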

[13] = NCI Yeast Anticancer Drug Screen. Data for the mlh1 strain (AID 171);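 also: 0% = growth of vehicle-treated control cultures of the same strain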; details: S. cerevisiae mlh1 strain growth inhibition, active compounds read high
Outline: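 Yeast carrying a defined genetic alteration in DNA damage repair or cell cycle control were exposed to test compounds. Growth inhibition was measured relative to vehicle-treated controls.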

[14] = NCI Yeast Anticancer Drug Screen. Data for the sgs1 strain (AID 173);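 also: 0% = growth of vehicle-only control cultures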; details: S. cerevisiae sgs1 mutant, active compounds read high
Outline: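 Yeast mutant strains carrying defined defects in DNA damage repair or cell cycle control were exposed to test compounds. Growth inhibition was scored against vehicle-treated controls.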

[15] = NCI Yeast Anticancer Drug Screen. Data for the mlh1 rad18 strain (AID 175); details: S. cerevisiae mlh1 rad18 strain growth inhibition, active compounds read high
Outline: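 Growth inhibition of the yeast strain was measured after compound exposure and expressed relative to vehicle-treated controls. The strain carries defined defects in DNA damage repair.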

[16] = NCI Yeast Anticancer Drug Screen. Data for the rad18 strain (AID 177); details: S. cerevisiae rad18 mutant growth inhibition, active compounds read high
Outline: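 Yeast carrying a defined DNA damage repair alteration were exposed to compounds. Growth inhibition was expressed relative to vehicle-treated controls.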

[17] = at 5.0 µM (retest, dose inferred, filed as 0.5)
[18] = at 50.0 µM (retest, dose inferred, filed as 5.0)

Measured: growth inhibition

NC(=NCc1ccccc1)N/N=C\c1ccnc2ccccc12
inactive: [1]; at 1.2 µM 0% | [1]; at 3.7 µM -3% | [1]; at 11.0 µM 0% | [1]; at 33.0 µM 0% | [1]; at 100.0 µM 32% | [2]; at 1.2 µM -1% | [2]; at 3.7 µM -1% | [2]; at 11.0 µM -2% | [2]; at 33.0 µM 0% | [2]; at 100.0 µM 2% | [3]; at 1.2 µM -2% | [3]; at 3.7 µM 0% | [3]; at 11.0 µM 1% | [3]; at 33.0 µM 1% | [3]; at 100.0 µM 4% | [4]; at 1.2 µM -4% | [4]; at 3.7 µM -3% | [4]; at 11.0 µM 0% | [4]; at 33.0 µM 3% | [5]; at 1.2 µM 1% | [5]; at 3.7 µM 2% | [5]; [17] -2% | [5]; at 11.0 µM 4% | [5]; at 33.0 µM 7% | [5]; [18] 46% | [5]; at 50.0 µM 36% | [5]; at 100.0 µM 39% | [6]; at 1.2 µM -1% | [6]; at 3.7 µM 0% | [6]; [17] 2% | [6]; at 11.0 µM -1% | [6]; at 33.0 µM 7% | [6]; [18] 56% | [6]; at 50.0 µM 48.8% | [6]; at 100.0 µM 27% | [7]; at 1.2 µM 0% | [7]; at 3.7 µM 3% | [7]; at 11.0 µM 12% | [7]; at 33.0 µM 36% | [7]; at 100.0 µM 61% | [8]; [17] -6% | [8]; at 50.0 µM 66.3% | [9]; at 1.2 µM -6% | [9]; at 3.7 µM -6% | [9]; at 11.0 µM 1% | [9]; at 33.0 µM 22% | [10]; [17] 9% | [10]; [18] 62% | [10]; at 50.0 µM 21.1% | [11]; at 1.2 µM 0% | [11]; at 3.7 µM 0% | [11]; [17] -5% | [11]; at 11.0 µM 1% | [11]; at 33.0 µM 13% | [11]; [18] 60% | [11]; at 50.0 µM 22.4% | [11]; at 100.0 µM 56% | [12]; at 1.2 µM -2% | [12]; at 3.7 µM -3% | [12]; at 11.0 µM -1% | [12]; at 33.0 µM -1% | [12]; at 100.0 µM 38% | [13]; at 1.2 µM -2% | [13]; at 3.7 µM -1% | [13]; at 11.0 µM 2% | [13]; at 33.0 µM 10% | [13]; at 100.0 µM 52% | [14]; at 1.2 µM -1% | [14]; at 3.7 µM 0% | [14]; at 11.0 µM 1% | [14]; at 33.0 µM 13% | [14]; at 100.0 µM 61% | [15]; [17] 3% | [15]; [18] -21% | [15]; at 50.0 µM 44.4% | [16]; at 1.2 µM -2% | [16]; at 3.7 µM -3% | [16]; at 11.0 µM 0% | [16]; at 33.0 µM 5% | [16]; at 100.0 µM 28%
active: [4]; at 100.0 µM 76% | [8]; [18] 75% | [9]; at 100.0 µM 70%
